Screen size: about 1,100 compounds; about 420 (38%) were called active. Cut-off read from the data, not from the text of the source: active = inhibition above about 29%; inactive = the rest. These entries were drawn from the full list.

The assay deals with Orexin/Hypocretin receptor type 1 (Homo sapiens) (UniProt O43613). Put plainly: HCRTR1 blockers, calcium flux retest – fluorescence, CHO/OX1R cells, Fluo-8 calcium, orexin A, confirmation (AID 492963).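 Note: 0% = agonist challenge alone and 100% = reference antagonist.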 The note with it: orexin A calcium Fluo-8 fluorescence, at 5 µM, hits give high values.
Chain of Orexin/Hypocretin receptor type 1 (Homo sapiens) (O43613 whole entry, looked up): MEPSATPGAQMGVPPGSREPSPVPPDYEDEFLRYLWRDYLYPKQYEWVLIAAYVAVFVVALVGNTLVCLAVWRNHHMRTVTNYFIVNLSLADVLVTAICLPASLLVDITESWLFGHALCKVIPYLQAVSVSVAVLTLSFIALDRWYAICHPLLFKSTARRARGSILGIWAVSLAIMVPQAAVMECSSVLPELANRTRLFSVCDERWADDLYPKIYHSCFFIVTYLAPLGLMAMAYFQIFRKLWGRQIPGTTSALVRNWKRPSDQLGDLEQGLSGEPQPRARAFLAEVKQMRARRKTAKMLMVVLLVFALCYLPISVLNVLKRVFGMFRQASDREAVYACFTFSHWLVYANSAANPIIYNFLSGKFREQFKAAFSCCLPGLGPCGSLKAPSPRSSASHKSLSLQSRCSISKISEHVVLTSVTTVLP
For the compound `N#Cc1nc(-c2cccc3ccccc23)oc1N`, the inhibition was 40.6% (active).
In the case of `Cc1cccc(NC(=O)Nc2cccc(Oc3c(F)c(F)c(F)c(F)c3F)c2)c1` it was 12.1% (inactive); in that of `CCCCCCCC(=O)NC(Nc1ccccc1OC)C(Cl)(Cl)Cl` (stereo not given), -23.5% (inactive).
The result for `CC(Oc1ccc2ccccc2c1)C(=O)NNC(=S)NC(=O)c1ccco1` (stereo not given) reads 5.25% (inactive); that for `N#C/C(=C/c1ccc(N2CCCCC2)o1)C(=O)NCCc1c[nH]c2ccccc12`, 48.7% (active).
`O=C(CCCN1CCc2[nH]c3ccc(F)cc3c2C1)c1ccc(F)cc1`: the inhibition is 26.4% (inactive).
The result for `CCOC(=O)N1CCN(C(=O)c2ccc(S(=O)(=O)Nc3cccc(C(F)(F)F)c3)cc2)CC1` reads 15.2% (inactive); that for `Cc1ccc(NC(=O)COc2ccc(-n3ccnc3)cc2)cc1Cl`, 22.1% (inactive); that for `Cc1cc(C)cc(NC(=O)C2CCCN2S(=O)(=O)c2cccc3cccnc23)c1` (stereo not given), 62.9% (active).
In the case of `CC(=O)Nc1cccc(OCC(=O)/C=C2\N(C)c3ccccc3C2(C)C)c1` it was 15.6% (inactive); in that of `O=C(N/N=C/c1sc(N2CCCCC2)nc1-c1cccs1)c1cccnc1`, 48.1% (active).
In the case of `COc1cccc(C(=O)NC(=O)Nc2nc(C)cc(C(F)(F)F)n2)c1` it was 35% (active); in that of `CCc1ccccc1OCC(=O)Nc1ccc(C)c(S(=O)(=O)N2CCCCCC2)c1`, 5.4% (inactive).
`COc1cccc(/C=N/Nc2cc(C)nc(-c3ccccc3O)n2)c1O`: the inhibition was 69.7% (active).
As for `O=C(NC(Cc1c[nH]c2ccccc12)C(=O)N/N=C/c1ccc(Br)cc1)c1cccs1` (stereo not given), the inhibition is 55.8% (active).
For the compound `CN(c1ccccc1)S(=O)(=O)c1cccc(NC(=O)Cc2ccc(Cl)cc2)c1`, the inhibition is 26% (inactive).
In the case of `NC(=O)C1=C[C@@H](c2ccc3c(c2)OCO3)C[C@@H](OCCCCO)O1` it was 1.6% (inactive).
In the case of `CC1CCCN(CC(O)COCc2ccccc2)C1` (stereo not given) it was 5.05% (inactive); in that of `N#CC(=C1SC=CS1)c1nc(-c2ccccc2)cs1`, 87.3% (active).
In the case of `N#C/C(=C1\CCCN1)c1nc(-c2ccccc2)cs1` it was 40% (active); in that of `CCOC(=O)c1cccc(NC(=O)CN(c2ccc(C)cc2)S(=O)(=O)c2c(C)noc2C)c1`, 5.21% (inactive); in that of `COc1ccc2[nH]cc(/C=C(/C#N)S(=O)(=O)c3ccccc3)c2c1`, 8.34% (inactive).
Take `CC(C)(C)NC(=O)CN(C(=O)c1csnn1)c1ccccc1-c1ccccc1`: the inhibition was 18.8% (inactive).
In the case of `COc1ccc(N2CC(C(=O)NCCN3C(=O)S/C(=C\c4cccnc4)C3=O)CC2=O)c(OC)c1` (stereo not given) it was 26.6% (inactive); in that of `O=C(Cn1[nH]c(=O)c2ccccc2c1=O)Nc1cccc(-c2nnc3n2CCCCC3)c1`, 24.9% (inactive).
In the case of `COc1cc(CN2CC(C)CC(C)C2)cc([N+](=O)[O-])c1O` (stereo not given) it was -4.4% (inactive); in that of `Cn1c(N)c(C(=O)COC(=O)c2ccc3ccccc3c2)c(=O)n(C)c1=O`, 30.5% (active).
In the case of `Cc1cc(N2CCCC2=O)cc(C)c1S(N)(=O)=O` it was 1.01% (inactive); in that of `c1coc(CNc2ncnc3ccccc23)c1`, 24.7% (inactive).
Regarding `CCCc1nc2c(c(=O)c3ccccc3n2C)c(=O)n1C1CCCCCC1`, the inhibition is 9.14% (inactive).
Take `Cc1ccc(S(=O)(=O)N2CCN(c3ncnc4ccccc34)CC2)cc1`: the inhibition is 15% (inactive).
In the case of `Cc1cc(C(=O)NC2CCCc3c2cnn3-c2cccc(C)c2C)c(C)o1` (stereo not given) it was 27.6% (inactive).
In the case of `Cc1cccc(NS(=O)(=O)c2cccc(C(=O)NNC(=O)c3ccccc3O)c2)c1` it was 14.2% (inactive); in that of `Cc1ccc2c(C)c(C(=O)N(C)CCC3CCCCO3)oc2c1C` (stereo not given), -17.4% (inactive); in that of `CCOc1ccc(/C=C/C(=O)OCC(=O)c2ccccc2OC)cc1OC`, 36.1% (active).
In the case of `O=C1C=C(c2ccc(Cl)cc2)C(=O)N1Nc1ccccc1` it was 57% (active).
In the case of `Cc1cc(-c2ccc(C)c(S(=O)(=O)NC(C)Cc3ccco3)c2)on1` (stereo not given), the inhibition was 0.43% (inactive).
With `CCn1c(SCC(=O)c2ccc3ccccc3c2)nnc1-c1cccs1`, the inhibition is 29.5% (active).
Take `CCCCC(=O)NNC(=S)NC(=O)C(c1ccccc1)c1ccccc1`: the inhibition is 58.6% (active).
Regarding `Cc1ccccc1S(=O)(=O)N1[C@@H](c2cccc(Cl)c2)C(C(=O)O)=CC[C@H]1c1ccc(Cl)cc1`, the inhibition was 43.3% (active).
The result for `COc1cc2ccccc2cc1C(=O)Nc1ccc(N2CCOCC2)cc1` reads -1.28% (inactive); that for `C/C(N)=C(/C#N)C(=O)COC(=O)c1cc(-c2ccc(C)cc2)nc2ccccc12`, -4.02% (inactive); that for `O=C(OC1CCOC1=O)c1ccc(-c2nc3ccccc3s2)s1` (stereo not given), 43.4% (active).
The result for `O=C(N/N=C/c1c(Cl)[nH]c2ccccc12)c1sc2ccccc2c1Cl` reads 79% (active).
The result for `CCOc1cc(/C=C(\C#N)c2nc(-c3cccs3)c(NC(C)=O)s2)ccc1O` reads 18% (inactive); that for `COc1ccc2sc(-c3ccc(N(C)C)cc3)c(C#CCO)c2c1`, 25.9% (inactive).
As for `CCC(=O)N(C)C(c1ccccc1Cl)c1nnnn1-c1c(C)cccc1C` (stereo not given), the inhibition was 21.7% (inactive).
In the case of `O=C1c2ccccc2S(=O)(=O)N1CC(O)Cn1c2ccccc2c2ccccc21` (stereo not given) it was 29.4% (active); in that of `COc1ccccc1CNC(=O)C1CCCN(S(=O)(=O)c2cccc3cccnc23)C1` (stereo not given), -1.33% (inactive); in that of `S=C(NCc1ccc(Cl)cc1)NC12CC3CC(CC(C3)C1)C2`, 10.8% (inactive).
The result for `COc1cccc(/C=N/NC(=O)c2[nH]nc3c2CCc2ccccc2-3)c1O` reads 20.3% (inactive).
In the case of `O=C(Nc1cccc2cccnc12)c1cccc(N2C(=O)CCC2=O)c1` it was 33.2% (active); in that of `CCOC(=O)N1CCN(c2cc(C)c([N+](=O)[O-])cc2F)CC1`, 17.3% (inactive).
For `CCCN(CC(=O)Nc1ccccc1OC)C(=O)CCC(=O)c1ccc(F)cc1`, the inhibition was 1.45% (inactive).
The result for `N/C(=N\OC(=O)Nc1ccc(Cl)c(Cl)c1)c1ncc(C(F)(F)F)cc1Cl` reads 29% (active).
In the case of `S=c1[nH]nc(-c2cc(-c3ccccc3)n[nH]2)n1/N=C/c1c2ccccc2cc2ccccc12` it was 38.1% (active).
On to `COC(=O)c1sccc1NC(=O)CSc1ccccc1NS(=O)(=O)c1cc(Cl)ccc1Cl`, for which the inhibition was 21.5% (inactive).
The result for `O=C(Nc1cccc(NC(=O)N2CCN(c3ccccc3)CC2)c1)N1CCN(c2ccccc2)CC1` reads 37.3% (active).
In the case of `CC1(C)C2CC=C(/C=N/NC(=O)C3CC3)C1C2` (stereo not given) it was -24.5% (inactive); in that of `COc1ccc(/C=C/C(=O)c2ccc(NS(=O)(=O)c3ccc(C)cc3)cc2)cc1O`, 42.2% (active); in that of `Nc1nc(COC(=O)CCC(=O)c2ccc(Cl)cc2)nc(Nc2ccccc2)n1`, 19.1% (inactive).
For the compound `COCc1c(C(=O)OCC(=O)Nc2ccc(OC(F)F)cc2)oc2ccccc12`, the inhibition is 26.3% (inactive).
The result for `C=CCn1c(SCC(=O)Nc2nc3ccccc3s2)nnc1-c1ccccc1O` reads 48% (active).
The result for `CCOC(=O)c1c(-c2ccc(C)cc2C)csc1NC(=O)CSc1nnnn1C` reads -17.1% (inactive).
In the case of `CCOc1ccc(CCNC(=O)C(CC)n2nc(C)n3c(cc4sccc43)c2=O)cc1OCC` (stereo not given) it was 25.3% (inactive).

As a reminder, the inhibition is the relative decrease from the control value, in per cent.

Source of the values: PubChem BioAssay AID492963 (The Scripps Research Institute Molecular Screening Center, 2010).
